# Records with an inconclusive call do not appear. A call without a number means that no potency is given here. Calls of active or inactive are those of the source. Unless noted, calls come from the whole dose curve.
# Tests used:
# [1] = target: Peroxisome proliferator-activated receptor delta (Homo sapiens) (UniProt Q03181); assay: qHTS assay for small molecule agonists of peroxisome proliferator-activated receptor delta signaling (AID 588534)
# Procedure, shortened: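 Cells carrying a PPAR-delta beta-lactamase reporter were treated with compounds for 18 h at 37 °C in agonist mode. CCF4 fluorescence was read after 2 h; EC50 and efficacy from Hill fits.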
# [2] = target: Bile acid receptor (Homo sapiens) (UniProt Q96RI1); assay: qHTS assay for small molecule antagonists of farnesoid X receptor signaling (AID 588526)
# Procedure, shortened: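 Antagonist mode: titrated compounds tested against chenodeoxycholic acid stimulation (normalized to 50 uM CDCA and DMSO) in GeneBLAzer HEK293T cells for 16 h. Beta-lactamase read by CCF4 fluorescence; IC50 from Hill fits.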
# [3] = qHTS assay for small molecule antagonists of peroxisome proliferator-activated receptor delta signaling (AID 588535; active = well fitted inhibition curve with a large enough effect in the signal ratio, with a control signal flat, not every such curve was filed as active; the % refers to the signal ratio;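 for max response: cells co-treated with a PPAR-delta agonist as stimulator during compound exposure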); settings: HEK293T PPARd-UAS-bla, beta-lactamase FRET ratio, 18 h; 460 nm channel
# Procedure, shortened: (§1)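 Antagonist-mode beta-lactamase reporter (GeneBLAzer PPAR-delta-UAS-bla) in HEK293T cells, 2% charcoal/dextran FBS, 4000 cells/well. Compound titrations, 18 h at 37 C; CCF4 ratio read, IC50 and efficacy from Hill fits.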
# [4] = target: Peroxisome proliferator-activated receptor delta (Homo sapiens) (UniProt Q03181); assay: as above
# Procedure, shortened: as §1
# [5] = target: Peroxisome proliferator-activated receptor gamma (Homo sapiens) (UniProt P37231); assay: qHTS assay for small molecule agonists of peroxisome proliferator-activated receptor gamma signaling (AID 588536; active = well fitted curve in the direction sought with a large enough effect in the signal ratio, with a control signal flat, not every such curve was filed as active; the % refers to the signal ratio)
# Peroxisome proliferator-activated receptor gamma (Homo sapiens), sequence (P37231 whole entry, looked up): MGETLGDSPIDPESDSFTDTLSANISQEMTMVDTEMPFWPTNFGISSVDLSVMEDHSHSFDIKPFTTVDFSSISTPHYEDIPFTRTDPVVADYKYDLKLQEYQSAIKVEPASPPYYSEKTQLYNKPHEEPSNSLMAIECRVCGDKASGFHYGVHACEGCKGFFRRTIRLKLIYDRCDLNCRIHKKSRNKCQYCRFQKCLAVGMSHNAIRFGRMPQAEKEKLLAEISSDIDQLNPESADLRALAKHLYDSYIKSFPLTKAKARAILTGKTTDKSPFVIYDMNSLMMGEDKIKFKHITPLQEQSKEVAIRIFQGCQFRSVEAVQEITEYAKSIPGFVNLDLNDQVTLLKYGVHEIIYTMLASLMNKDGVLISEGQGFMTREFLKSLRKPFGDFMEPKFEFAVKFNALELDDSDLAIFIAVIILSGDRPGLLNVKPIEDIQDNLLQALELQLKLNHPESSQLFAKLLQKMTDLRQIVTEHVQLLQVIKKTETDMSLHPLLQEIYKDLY
# Procedure, shortened: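 Ratiometric blue/green fluorescence (405 nm excitation; 460 and 530 nm emission) from CCF4-loaded HEK293 reporter cells serves as signal. Exposure to test compounds lasts 16 h at 37 C in medium containing 1% charcoal/dextran-treated serum.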
# [6] = target: Peroxisome proliferator-activated receptor gamma (Homo sapiens) (UniProt P37231); assay: qHTS assay for small molecule antagonists of peroxisome proliferator-activated receptor gamma signaling (AID 588537; active = well fitted inhibition curve with a large enough effect in the signal ratio, with a control signal flat, not every such curve was filed as active; the % refers to the signal ratio;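 note: reporter cells co-stimulated with 50 nM rosiglitazone agonist during compound treatment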)
# Procedure, shortened: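 PPARγ-UAS-bla HEK293 cells (3000/well) in 1% charcoal/dextran-stripped FBS are treated with compound, then stimulated with 50 nM rosiglitazone for 16 h at 37 °C. Read-out is CCF4 β-lactamase fluorescence after 2 h at RT. IC50 comes from Hill fits normalised to rosiglitazone and DMSO.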
# [7] = target: Vitamin D3 receptor (Homo sapiens) (UniProt P11473); assay: qHTS assay for small molecule antagonists of vitamin D receptor signaling (AID 588541);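 note: receptor activated by calcitriol during compound treatment; series mostly up to about 77 µM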
# Vitamin D3 receptor (Homo sapiens), sequence (P11473 whole entry, looked up): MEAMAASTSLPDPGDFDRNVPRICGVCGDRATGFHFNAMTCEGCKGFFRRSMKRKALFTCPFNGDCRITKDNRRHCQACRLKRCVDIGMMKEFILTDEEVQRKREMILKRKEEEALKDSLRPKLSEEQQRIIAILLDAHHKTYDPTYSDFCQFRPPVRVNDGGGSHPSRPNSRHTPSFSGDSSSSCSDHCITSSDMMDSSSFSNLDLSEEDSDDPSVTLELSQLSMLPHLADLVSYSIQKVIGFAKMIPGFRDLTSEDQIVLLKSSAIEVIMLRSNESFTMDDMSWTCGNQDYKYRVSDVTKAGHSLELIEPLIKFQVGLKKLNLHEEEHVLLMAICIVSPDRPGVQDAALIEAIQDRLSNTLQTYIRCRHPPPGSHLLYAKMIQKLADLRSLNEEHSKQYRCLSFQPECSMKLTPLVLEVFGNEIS
# Procedure, shortened: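 VDR-UAS-bla HEK293T cells in 2% charcoal-stripped FBS were stimulated with 1-alpha,25-dihydroxyvitamin D3 (3 nM final) plus compound for 16 h at 37 C. The beta-lactamase CCF4 readout was normalized to 50 nM agonist and DMSO, and Hill fits gave IC50.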
# [8] = target: Vitamin D3 receptor (Homo sapiens) (UniProt P11473); assay: qHTS assay for small molecule agonists of vitamin D receptor signaling (AID 588543)
# Procedure, shortened: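 β-lactamase reporter, VDR-UAS-bla HEK293T, agonist mode. Cells plated 5 h at 37 °C, compound titration 16 h at 37 °C, CCF4 dye 2 h RT, ratio 460/530 nm. Hill fit → EC50, efficacy vs 50 nM 1α,25-(OH)2D3.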
# [9] = qHTS assay for small molecule agonists of retinoid X receptor alpha signaling (AID 588544); settings: HEK293T RXRa-UAS-bla, beta-lactamase reporter, 18 h; 530 nm emission
# [10] = target: Retinoic acid receptor RXR-alpha (Homo sapiens) (UniProt P19793); assay: as above
# Retinoic acid receptor RXR-alpha (Homo sapiens), sequence (P19793 whole entry, looked up): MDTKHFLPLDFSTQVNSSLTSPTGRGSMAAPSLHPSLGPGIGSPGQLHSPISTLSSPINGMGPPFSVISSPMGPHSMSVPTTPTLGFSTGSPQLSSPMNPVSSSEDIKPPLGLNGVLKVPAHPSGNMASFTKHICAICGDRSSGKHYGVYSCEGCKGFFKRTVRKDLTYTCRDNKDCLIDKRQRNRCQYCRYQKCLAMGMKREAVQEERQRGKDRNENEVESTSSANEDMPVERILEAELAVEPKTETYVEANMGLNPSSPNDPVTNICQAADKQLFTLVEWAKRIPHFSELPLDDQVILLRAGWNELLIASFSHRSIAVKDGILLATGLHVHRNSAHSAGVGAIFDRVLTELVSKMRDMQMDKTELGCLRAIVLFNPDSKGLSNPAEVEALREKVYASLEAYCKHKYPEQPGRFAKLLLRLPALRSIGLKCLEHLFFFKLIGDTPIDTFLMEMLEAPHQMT
# [11] = qHTS assay for small molecule antagonists of retinoid X receptor alpha signaling (AID 588546; active = well fitted inhibition curve with a large enough effect in the signal ratio, with a control signal flat, not every such curve was filed as active; the % refers to the signal ratio;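 note: cells stimulated with 9-cis-retinoic acid as agonist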); settings: HEK293T RXRa-UAS-bla, beta-lactamase ratio, antagonist mode; measured here: W530 green channel, cytotoxicity proxy
# Procedure, shortened: (§2)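 Beta-lactamase reporter inhibition, read as CCF4 fluorescence ratio (ex 405, em 460/530 nm) after 2 h at RT. HEK293T UAS-bla cells, 2500/well, were stimulated with 9-cis-RA at 500 or 100 nM final alongside test compound for 18 h at 37 C.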
# [12] = target: Retinoic acid receptor RXR-alpha (Homo sapiens) (UniProt P19793); assay: as above; settings: HEK293T RXRa-UAS-bla, beta-lactamase ratio, antagonist mode
# Procedure, shortened: as §2
# [13] = target: Voltage-gated inwardly rectifying potassium channel KCNH2 (Homo sapiens) (UniProt Q12809); assay: qHTS Assay for Small Molecule Inhibitors of the Human hERG Channel Activity (AID 588834; active = well fitted curve in the direction sought with a large enough effect; an effect the other way counts as inactive or inconclusive;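 note: top concentration of the series differs between compounds; lower thallium flux fluorescence means stronger hERG block; nearly all actives have a fitted effect of over 50% in size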)
# Voltage-gated inwardly rectifying potassium channel KCNH2 (Homo sapiens), sequence (Q12809 whole entry, looked up): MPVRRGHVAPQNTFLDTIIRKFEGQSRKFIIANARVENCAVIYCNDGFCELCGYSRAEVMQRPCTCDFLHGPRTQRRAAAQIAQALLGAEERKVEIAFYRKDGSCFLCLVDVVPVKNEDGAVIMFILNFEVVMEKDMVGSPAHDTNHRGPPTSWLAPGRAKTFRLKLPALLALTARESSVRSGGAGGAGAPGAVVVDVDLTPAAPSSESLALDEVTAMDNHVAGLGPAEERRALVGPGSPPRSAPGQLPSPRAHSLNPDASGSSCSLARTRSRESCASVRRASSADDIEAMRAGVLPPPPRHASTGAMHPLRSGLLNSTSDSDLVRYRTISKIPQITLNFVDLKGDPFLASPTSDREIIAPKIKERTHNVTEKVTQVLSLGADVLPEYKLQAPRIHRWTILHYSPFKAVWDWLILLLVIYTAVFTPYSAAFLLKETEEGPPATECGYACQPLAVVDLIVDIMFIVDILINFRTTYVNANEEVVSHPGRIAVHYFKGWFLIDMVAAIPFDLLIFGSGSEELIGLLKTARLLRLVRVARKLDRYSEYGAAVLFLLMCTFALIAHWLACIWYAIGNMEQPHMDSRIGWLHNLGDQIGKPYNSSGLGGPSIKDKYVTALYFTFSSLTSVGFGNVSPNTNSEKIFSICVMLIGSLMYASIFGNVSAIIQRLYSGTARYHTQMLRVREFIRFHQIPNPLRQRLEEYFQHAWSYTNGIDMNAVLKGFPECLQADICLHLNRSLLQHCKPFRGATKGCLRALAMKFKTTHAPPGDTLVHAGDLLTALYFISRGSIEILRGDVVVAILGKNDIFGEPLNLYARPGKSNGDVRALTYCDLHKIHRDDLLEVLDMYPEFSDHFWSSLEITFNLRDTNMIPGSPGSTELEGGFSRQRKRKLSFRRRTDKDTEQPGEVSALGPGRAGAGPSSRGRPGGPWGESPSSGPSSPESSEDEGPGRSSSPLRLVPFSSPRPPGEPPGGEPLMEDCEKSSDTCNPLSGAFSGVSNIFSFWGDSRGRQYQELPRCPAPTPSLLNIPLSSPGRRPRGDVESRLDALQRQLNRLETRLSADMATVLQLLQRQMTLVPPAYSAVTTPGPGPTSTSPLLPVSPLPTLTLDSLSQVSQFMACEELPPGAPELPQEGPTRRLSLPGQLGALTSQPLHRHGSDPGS
# Procedure, shortened: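 Concentration-response qHTS measuring drop in thallium-sensitive dye signal. U2OS cells carrying BacMam hERG; compound exposure ~10 min, then stimulation buffer and 2 min read at 1 sec intervals.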
# [14] = target: Luciferin 4-monooxygenase (Photinus pyralis) (UniProt P08659); assay: Biochemical firefly luciferase enzyme assay for NPC (AID 624030; active = well fitted curve in the direction sought with a large enough effect; an effect the other way counts as inactive or inconclusive;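 note: purified P. pyralis luciferase at 10 nM with luciferin and ATP substrate; series mostly up to about 59 µM; nearly all actives have a fitted effect of over 70% in size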)
# Luciferin 4-monooxygenase (Photinus pyralis), sequence (P08659 whole entry, looked up): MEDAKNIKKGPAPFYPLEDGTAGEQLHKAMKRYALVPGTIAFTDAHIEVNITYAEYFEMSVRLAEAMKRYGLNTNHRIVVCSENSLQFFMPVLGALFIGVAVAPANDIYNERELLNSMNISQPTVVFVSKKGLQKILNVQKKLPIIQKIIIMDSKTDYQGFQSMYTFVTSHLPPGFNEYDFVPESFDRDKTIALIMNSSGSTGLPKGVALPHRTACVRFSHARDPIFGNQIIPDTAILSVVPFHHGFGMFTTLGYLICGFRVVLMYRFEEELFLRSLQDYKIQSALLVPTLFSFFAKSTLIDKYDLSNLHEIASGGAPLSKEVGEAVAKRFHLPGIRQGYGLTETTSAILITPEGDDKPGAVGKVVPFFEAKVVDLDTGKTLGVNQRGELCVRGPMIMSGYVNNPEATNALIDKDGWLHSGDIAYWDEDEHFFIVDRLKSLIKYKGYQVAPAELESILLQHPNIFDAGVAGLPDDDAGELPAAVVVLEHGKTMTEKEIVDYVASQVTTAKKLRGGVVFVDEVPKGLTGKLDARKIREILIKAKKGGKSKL
# Procedure, shortened: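 Purified P. pyralis luciferase at 10 nM in 50 mM Tris Acetate (final), luminescence read within 5 minutes of enzyme addition to compounds. Activity normalised to PTC124 versus DMSO; concentration-response curves classed by r2, magnitude and activity.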
# [15] = S16 Schwann cell viability assay (CellTiter-Glo assay) (AID 624031; active = well fitted curve in the direction sought with a large enough effect; an effect the other way counts as inactive or inconclusive;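 note: native untransfected S16 rat Schwann cells; cellular ATP luminescence as a viability measure; series mostly up to about 58 µM; nearly all actives have a fitted effect of over 70% in size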)
# Procedure, shortened: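 Rat S16 Schwann cells without reporter constructs received compound or DMSO for 24 h at 37 °C under 5% CO2. Cellular ATP was then quantified by CellTiter-Glo luminescence, with vehicle wells defined as 0% activity and cell-free wells as reference.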
# [16] = S16 Schwann cell PMP22 intronic element firefly luciferase assay (AID 624032; active = well fitted curve in the direction sought with a large enough effect; an effect the other way counts as inactive or inconclusive; note: nearly all actives have a fitted effect of over 30% in size; note: potency is the fitted concentration of half-maximal effect)
# Procedure, shortened: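 Rat S16 Schwann cells stably carrying firefly luciferase driven by a PMP22 intronic element, in 10% FBS, treated 24 h at 37 C. ONE-Glo luminescence normalized to PTC124 control and DMSO (0%); curves classed by r2, magnitude and activity.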
# [17] = target: Glucocorticoid receptor (Homo sapiens) (UniProt P04150); assay: qHTS assay for small molecule agonists of glucocorticoid receptor signaling (AID 588532; active = well fitted curve in the direction sought with a large enough effect in the signal ratio, with a control signal flat; the % refers to the signal ratio); settings: HeLa MMTV-bla, beta-lactamase ratio, agonist, 18 h; stronger effect = higher value; percent of dexamethasone control, DMSO zero
# Glucocorticoid receptor (Homo sapiens), sequence (P04150 whole entry, looked up): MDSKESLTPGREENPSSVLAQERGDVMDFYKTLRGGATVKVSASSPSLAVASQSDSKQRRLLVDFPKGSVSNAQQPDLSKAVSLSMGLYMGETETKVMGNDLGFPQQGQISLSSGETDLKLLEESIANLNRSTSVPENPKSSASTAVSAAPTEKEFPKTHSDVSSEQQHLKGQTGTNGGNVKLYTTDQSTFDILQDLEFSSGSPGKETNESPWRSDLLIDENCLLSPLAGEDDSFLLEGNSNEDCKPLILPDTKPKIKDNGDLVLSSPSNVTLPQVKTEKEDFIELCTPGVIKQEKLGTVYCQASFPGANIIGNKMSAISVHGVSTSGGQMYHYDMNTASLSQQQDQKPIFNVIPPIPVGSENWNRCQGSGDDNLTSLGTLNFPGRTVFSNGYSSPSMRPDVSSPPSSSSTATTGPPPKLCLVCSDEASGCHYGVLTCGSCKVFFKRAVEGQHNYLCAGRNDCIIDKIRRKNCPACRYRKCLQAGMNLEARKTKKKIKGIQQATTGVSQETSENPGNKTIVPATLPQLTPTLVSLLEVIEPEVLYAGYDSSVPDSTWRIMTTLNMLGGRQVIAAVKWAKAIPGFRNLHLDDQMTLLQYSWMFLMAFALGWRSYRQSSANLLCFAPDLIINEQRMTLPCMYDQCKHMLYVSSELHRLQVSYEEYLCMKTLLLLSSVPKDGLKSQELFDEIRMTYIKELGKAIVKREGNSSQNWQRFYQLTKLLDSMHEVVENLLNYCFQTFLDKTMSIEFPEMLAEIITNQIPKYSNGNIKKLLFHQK
# Procedure, shortened: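 Cells were plated and rested 3-5 h at 37 C, compounds were added in titration and incubated 18 h, then CCF4 substrate was loaded for 2 h at RT before reading blue/green fluorescence. EC50 came from Hill-equation fitting.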
# [18] = target: Glucocorticoid receptor (Homo sapiens) (UniProt P04150); assay: qHTS assay for small molecule antagonists of glucocorticoid receptor signaling (AID 588533; active = well fitted inhibition curve with a large enough effect in the signal ratio, with a control signal flat, not every such curve was filed as active; the % refers to the signal ratio; note: potency is the fitted concentration of half-maximal effect)
# Procedure, shortened: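 Antagonist-mode qHTS: compound titrations added to GRE-bla HeLa cells, then dexamethasone 2 nM final; 18 h, 37 C. CCF4 FRET fluorescence normalized to dexamethasone and DMSO; IC50 from Hill fit.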
# [19] = target: Thyroid hormone receptor beta (Homo sapiens) (UniProt P10828); assay: qHTS assay for small molecule agonists of thyroid hormone receptor beta signaling (AID 588545)
# Thyroid hormone receptor beta (Homo sapiens), sequence (P10828 whole entry, looked up): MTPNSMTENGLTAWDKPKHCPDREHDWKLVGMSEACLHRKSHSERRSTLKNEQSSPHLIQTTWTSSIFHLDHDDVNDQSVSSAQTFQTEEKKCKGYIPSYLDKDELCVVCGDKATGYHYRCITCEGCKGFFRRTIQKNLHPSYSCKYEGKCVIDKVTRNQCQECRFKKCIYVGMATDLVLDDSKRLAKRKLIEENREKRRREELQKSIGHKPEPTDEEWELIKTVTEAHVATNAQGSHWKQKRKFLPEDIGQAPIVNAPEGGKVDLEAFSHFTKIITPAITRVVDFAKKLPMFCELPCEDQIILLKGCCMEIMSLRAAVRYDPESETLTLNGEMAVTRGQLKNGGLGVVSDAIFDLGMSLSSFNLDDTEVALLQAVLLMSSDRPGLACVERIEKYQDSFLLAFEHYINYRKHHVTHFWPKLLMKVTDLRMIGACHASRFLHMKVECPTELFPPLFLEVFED
# Procedure, shortened: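 Agonist-mode beta-lactamase reporter assay, HEK 293 cells, 2% charcoal/dextran FBS; cells plated 4 hrs, compound 18 hrs at 37 C, CCF4 2 hrs RT. Normalized to 10 nM T3 (100%) and DMSO (0%); Hill fit gives EC50, efficacy.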
# [20] = target: Thyroid hormone receptor beta (Homo sapiens) (UniProt P10828); assay: qHTS assay for small molecule antagonists of thyroid hormone receptor beta signaling (AID 588547; active = well fitted inhibition curve with a large enough effect in the signal ratio, with a control signal flat, not every such curve was filed as active; the % refers to the signal ratio;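 note: cells stimulated with 0.4 nM T3 agonist during compound exposure; series mostly up to about 77 µM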); settings: TR-UAS-bla HEK293, beta-lactamase ratio, antagonist mode, 18 h
# Procedure, shortened: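 TR-UAS-bla GripTite HEK293 cells in 2% charcoal/dextran FBS medium; compounds 0.59 nM to 92 uM with T3 at 0.4nM final, 18 h at 37 C. Beta-lactamase read by CCF4 fluorescence (460/530 nm); Hill fits gave IC50 and efficacy.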
# Peroxisome proliferator-activated receptor delta (Homo sapiens), sequence (Q03181 whole entry, looked up): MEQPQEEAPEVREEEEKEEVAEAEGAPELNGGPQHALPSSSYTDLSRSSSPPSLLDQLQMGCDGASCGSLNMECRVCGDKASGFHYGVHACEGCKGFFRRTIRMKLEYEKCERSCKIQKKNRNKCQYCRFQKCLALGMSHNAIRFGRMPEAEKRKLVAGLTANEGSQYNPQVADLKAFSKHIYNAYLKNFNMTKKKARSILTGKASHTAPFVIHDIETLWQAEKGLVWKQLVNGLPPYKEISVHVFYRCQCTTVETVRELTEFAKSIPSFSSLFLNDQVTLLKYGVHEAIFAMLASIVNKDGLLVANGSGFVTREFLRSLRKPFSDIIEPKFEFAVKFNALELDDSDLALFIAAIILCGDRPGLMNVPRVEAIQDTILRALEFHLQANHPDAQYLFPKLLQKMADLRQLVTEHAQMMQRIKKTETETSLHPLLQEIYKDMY
compound,measurement,setting,value
c1ccc2[nH]c(-c3cscn3)nc2c1,outcome,[1],inactive
COCC(=O)N(c1c(C)cccc1C)C(C)C(=O)OC (centres undefined),Potency,[2],inactive
same,outcome,[1],inactive
same,max response,[3],-19%
same,Potency,[4],inactive
same,outcome,[5],inactive
same,Potency,[6],inactive
same,outcome,[7],inactive
same,outcome,[8],inactive
same,max response,[9],3.24%
same,outcome,[10],inactive
same,max response,[11],1.9%
same,max response,[12],-3.83% (inactive)
same,Potency,[13],inactive
same,Potency,[14],inactive
same,Potency,[15],inactive
same,Potency,[16],inactive
CC(=O)Oc1ccc(C(c2ccc(OC(C)=O)cc2)c2ccccn2)cc1,outcome,[1],inactive
Cc1ccc(N=CN(C)C=Nc2ccc(C)cc2C)c(C)c1,activation,[17],6.83% (inactive)
same,Potency,[18],inactive
same,outcome,[8],inactive
same,max response,[11],-10.6%
same,max response,[12],-33.7% (inactive)
same,Potency,[14],inactive
same,Potency,[15],inactive
same,Potency,[16],inactive
CCOC(=O)C(C)(C)Oc1ccc(Cl)cc1,outcome,[1],inactive
O=C(NC(=O)c1c(F)cccc1F)Nc1cc(Cl)c(OC(F)(F)C(F)C(F)(F)F)cc1Cl (centres undefined),Potency,[2],inactive
same,activation,[17],15.8% (inactive)
same,outcome,[5],inactive
same,Potency,[6],inactive
same,outcome,[7],inactive
same,outcome,[8],inactive
same,max response,[9],11.9%
same,outcome,[10],inactive
same,outcome,[19],inactive
same,max response,[11],-7.96%
same,max response,[12],-7.55% (inactive)
same,activity change % (negative = inhibition),[20],4.04% (inactive)
same,Potency,[13],inactive
same,Potency,[14],inactive
CCOP(=S)(OCC)O/N=C(\C#N)c1ccccc1,activation,[17],-3.68% (inactive)
same,Potency,[18],inactive
same,outcome,[1],inactive
same,outcome,[19],inactive
same,activity change % (negative = inhibition),[20],19.6% (inactive)
same,Potency,[14],inactive
CC1(C)[C@@H]2CC[C@@]1(C)C(=O)C2,outcome,[1],inactive
Nc1ccc(N=Nc2ccccc2)c(N)n1,outcome,[1],inactive
O=C(CCl)c1ccc(Cl)cc1Cl,activation,[17],-10.9% (inactive)
same,Potency,[18],14.1 µM (active)
same,outcome,[1],inactive
same,outcome,[19],inactive
same,Potency,[13],inactive
same,Potency,[14],inactive
CCN(CC)C(=O)c1cccc(C)c1,outcome,[1],inactive
CC(O)COc1ccccc1 (centres undefined),outcome,[1],inactive
CCCCCCCCCCCC[N+](C)(C)Cc1ccccc1,outcome,[1],inactive
NCCNc1cccc2ccccc12,outcome,[1],inactive
CCCCCCCCCCCCCCCC[n+]1ccccc1,outcome,[1],inactive
same,Potency,[16],10.2 µM (active)
C[C@@H]1O[C@@H](O[C@@H]2C=C3CC[C@@H]4[C@H](CC[C@]5(C)[C@@H](c6ccc(=O)oc6)CC[C@]45O)[C@@]3(C)CC2)[C@H](O)[C@H](O)[C@H]1O,Potency,[13],inactive
O=C1C(c2[nH]c3ccccc3c2O)=Nc2ccccc21,outcome,[1],inactive
CCCCCCCCC(=O)NCc1ccc(O)c(OC)c1,outcome,[1],inactive
same,max response,[3],11.4%
same,Potency,[4],inactive
same,outcome,[5],inactive
same,outcome,[7],inactive
same,outcome,[8],inactive
same,max response,[9],2.94%
same,outcome,[10],inactive
same,outcome,[19],inactive
same,max response,[11],-4.12%
same,max response,[12],-5.69% (inactive)
same,activity change % (negative = inhibition),[20],5.83% (inactive)
same,Potency,[13],inactive
same,Potency,[14],inactive
same,Potency,[15],inactive
same,Potency,[16],inactive
